The text below walks through data of the supplement of paper PMC10849652.

Of roughly 8,800 targets only a part is listed; those with a hit were picked by preference. About 0.5% of all pairs of compound and target were hits. Unmarked numbers belong to inactive results.

Holding throughout (experiment): log2 fold change, soluble protein after heating vs DMSO (PISA); higher = thermal stabilisation; K562 lysate, 10 uM; active = over 0.2 and 3.5 SD of the protein, either way, in both replicates (recomputed)
Compound in experiment [1]: C1=CC=C(C=C1)[C@H](COC2=CC3=C(C=C2)NC(=O)N3)NC(=O)C4=CC=CN(C4=O)CC5=CC(=C(C=C5)F)F
In a few lines:
(§1)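 Dounce homogenisation of K562 pellets in PBS pH 7.4 with 1 mM MgCl2 produced a crude extract, used at 1 mg/mL protein. Exposure to 10 μM compound lasted 30 min, and aliquots were then heated for 3 min across 48°C-58°C, pooled and brought to 0.5% NP-40 at 4°C. The supernatant after 21,000xg for 90 min was quantified by TMTpro 16plex LC-MS/MS with channel sums equalised. Duplicate values are given as log-two fold change in thermal stability relative to solvent controls.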

Compound in experiment [2]: CC1=C(SC2=C1C(=N[C@H](C3=NN=C(N32)C)CC(=O)N)C4=CC=C(C=C4)Cl)C
The method, boiled down: as §1

Compound in experiment [3]: CC1=C2C(=CC=C1)N=C(N(C2=O)C3=CC=CC=C3C)CN4C=NC5=C(N=CN=C54)N
In a few lines: as §1

Compound in experiment [4]: Cc1sc2c(c1C)C(c1ccc(Cl)cc1)=N[C@@H](CC(=O)OC(C)(C)C)c1nnc(C)n1-2
In a few lines: as §1

Compound in experiment [5]: c1ccc([C@@H]2C[C@H]2NC2CCNCC2)cc1
The method, boiled down:
as §1

Sequence of UniProt Q8N4C8 (Q8N4C8 whole entry, looked up): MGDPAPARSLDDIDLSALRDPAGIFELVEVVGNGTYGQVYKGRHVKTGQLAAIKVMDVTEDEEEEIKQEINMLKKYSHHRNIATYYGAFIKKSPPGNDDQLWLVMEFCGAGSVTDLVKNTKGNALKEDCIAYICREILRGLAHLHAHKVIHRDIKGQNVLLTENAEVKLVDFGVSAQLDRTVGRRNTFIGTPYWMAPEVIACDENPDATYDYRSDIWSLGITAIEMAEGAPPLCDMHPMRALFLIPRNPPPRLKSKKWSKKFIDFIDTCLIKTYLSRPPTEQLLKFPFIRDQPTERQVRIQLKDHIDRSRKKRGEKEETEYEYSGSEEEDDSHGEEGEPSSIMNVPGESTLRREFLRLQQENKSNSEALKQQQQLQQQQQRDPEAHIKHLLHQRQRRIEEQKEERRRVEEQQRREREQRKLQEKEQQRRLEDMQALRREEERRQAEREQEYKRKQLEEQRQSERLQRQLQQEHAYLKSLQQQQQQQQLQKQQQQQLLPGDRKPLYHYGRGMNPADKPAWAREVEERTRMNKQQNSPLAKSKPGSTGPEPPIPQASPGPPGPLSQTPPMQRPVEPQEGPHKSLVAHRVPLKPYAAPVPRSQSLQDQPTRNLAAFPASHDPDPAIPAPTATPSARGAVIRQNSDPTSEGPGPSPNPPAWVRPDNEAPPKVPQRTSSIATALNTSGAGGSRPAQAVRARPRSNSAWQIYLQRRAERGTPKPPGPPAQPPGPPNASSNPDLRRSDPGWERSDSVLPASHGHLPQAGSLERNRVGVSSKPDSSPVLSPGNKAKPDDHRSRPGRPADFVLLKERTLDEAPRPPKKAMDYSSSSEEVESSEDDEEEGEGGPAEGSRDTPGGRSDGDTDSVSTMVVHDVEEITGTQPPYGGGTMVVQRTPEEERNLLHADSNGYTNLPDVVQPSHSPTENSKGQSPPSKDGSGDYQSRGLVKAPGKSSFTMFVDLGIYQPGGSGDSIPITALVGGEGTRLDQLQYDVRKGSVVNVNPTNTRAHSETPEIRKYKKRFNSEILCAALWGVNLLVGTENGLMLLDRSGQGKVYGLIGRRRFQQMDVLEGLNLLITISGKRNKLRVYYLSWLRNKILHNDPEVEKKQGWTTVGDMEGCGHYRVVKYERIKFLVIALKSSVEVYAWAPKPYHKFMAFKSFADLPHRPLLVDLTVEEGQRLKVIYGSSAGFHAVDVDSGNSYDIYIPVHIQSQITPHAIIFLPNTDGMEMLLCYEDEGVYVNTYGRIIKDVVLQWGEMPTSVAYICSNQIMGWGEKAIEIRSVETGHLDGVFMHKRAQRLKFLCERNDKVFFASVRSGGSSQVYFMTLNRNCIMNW
Sequence of UniProt Q2VIQ3 (Q2VIQ3 whole entry, looked up): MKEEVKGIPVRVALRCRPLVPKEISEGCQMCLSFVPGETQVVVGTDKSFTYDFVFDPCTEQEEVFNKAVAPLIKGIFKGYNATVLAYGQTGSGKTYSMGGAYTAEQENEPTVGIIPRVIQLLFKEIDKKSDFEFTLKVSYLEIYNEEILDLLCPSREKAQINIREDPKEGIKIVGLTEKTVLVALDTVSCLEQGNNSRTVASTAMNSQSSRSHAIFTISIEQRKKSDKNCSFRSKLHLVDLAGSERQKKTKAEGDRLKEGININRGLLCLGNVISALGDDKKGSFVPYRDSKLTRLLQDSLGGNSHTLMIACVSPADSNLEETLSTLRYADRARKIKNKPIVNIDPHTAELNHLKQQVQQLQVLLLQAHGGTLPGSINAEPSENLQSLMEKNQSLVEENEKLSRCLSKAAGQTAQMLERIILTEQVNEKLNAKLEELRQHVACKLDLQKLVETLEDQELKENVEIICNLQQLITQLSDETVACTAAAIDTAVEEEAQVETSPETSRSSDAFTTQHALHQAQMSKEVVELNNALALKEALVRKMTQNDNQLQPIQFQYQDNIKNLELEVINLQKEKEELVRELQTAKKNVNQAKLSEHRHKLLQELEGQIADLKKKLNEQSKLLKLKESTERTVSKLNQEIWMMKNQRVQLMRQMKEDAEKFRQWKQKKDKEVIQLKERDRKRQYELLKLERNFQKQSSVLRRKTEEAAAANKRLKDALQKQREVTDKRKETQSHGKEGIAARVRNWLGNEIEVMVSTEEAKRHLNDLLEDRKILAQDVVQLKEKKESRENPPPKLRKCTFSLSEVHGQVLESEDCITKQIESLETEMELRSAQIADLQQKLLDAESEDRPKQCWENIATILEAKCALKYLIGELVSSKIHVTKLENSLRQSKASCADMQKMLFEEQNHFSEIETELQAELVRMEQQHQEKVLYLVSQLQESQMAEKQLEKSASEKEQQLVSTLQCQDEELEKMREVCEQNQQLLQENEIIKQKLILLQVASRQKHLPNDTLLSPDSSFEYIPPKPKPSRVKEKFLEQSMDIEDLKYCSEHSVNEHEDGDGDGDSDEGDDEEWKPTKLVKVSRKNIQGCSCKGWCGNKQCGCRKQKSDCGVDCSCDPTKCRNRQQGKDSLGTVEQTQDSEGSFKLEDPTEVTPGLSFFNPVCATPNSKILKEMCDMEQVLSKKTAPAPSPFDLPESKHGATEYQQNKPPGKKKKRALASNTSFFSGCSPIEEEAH
Sequence of UniProt P45983 (P45983 whole entry, looked up): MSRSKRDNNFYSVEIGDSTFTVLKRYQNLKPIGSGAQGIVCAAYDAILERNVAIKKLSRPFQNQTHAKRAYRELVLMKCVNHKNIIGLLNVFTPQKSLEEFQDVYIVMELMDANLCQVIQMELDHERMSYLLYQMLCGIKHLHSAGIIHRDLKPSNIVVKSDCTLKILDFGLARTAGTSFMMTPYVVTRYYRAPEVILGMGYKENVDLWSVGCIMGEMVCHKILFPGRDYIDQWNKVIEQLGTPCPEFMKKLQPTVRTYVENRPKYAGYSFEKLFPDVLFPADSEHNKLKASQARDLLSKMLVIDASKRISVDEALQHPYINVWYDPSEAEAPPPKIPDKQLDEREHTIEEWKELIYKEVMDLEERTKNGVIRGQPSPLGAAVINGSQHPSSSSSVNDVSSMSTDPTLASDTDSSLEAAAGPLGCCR
Sequence of UniProt P28482 (P28482 whole entry, looked up): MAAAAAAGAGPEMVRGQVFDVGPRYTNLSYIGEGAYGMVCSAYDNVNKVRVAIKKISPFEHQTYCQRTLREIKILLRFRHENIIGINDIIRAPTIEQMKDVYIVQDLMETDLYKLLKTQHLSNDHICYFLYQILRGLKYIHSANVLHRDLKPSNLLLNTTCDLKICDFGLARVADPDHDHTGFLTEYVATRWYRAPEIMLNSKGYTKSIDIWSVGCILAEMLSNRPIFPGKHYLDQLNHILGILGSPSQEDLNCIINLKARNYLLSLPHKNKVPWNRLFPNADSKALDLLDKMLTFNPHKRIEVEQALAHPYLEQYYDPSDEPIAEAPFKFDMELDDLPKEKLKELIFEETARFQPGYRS
Sequence of UniProt Q1ED39 (Q1ED39 whole entry, looked up): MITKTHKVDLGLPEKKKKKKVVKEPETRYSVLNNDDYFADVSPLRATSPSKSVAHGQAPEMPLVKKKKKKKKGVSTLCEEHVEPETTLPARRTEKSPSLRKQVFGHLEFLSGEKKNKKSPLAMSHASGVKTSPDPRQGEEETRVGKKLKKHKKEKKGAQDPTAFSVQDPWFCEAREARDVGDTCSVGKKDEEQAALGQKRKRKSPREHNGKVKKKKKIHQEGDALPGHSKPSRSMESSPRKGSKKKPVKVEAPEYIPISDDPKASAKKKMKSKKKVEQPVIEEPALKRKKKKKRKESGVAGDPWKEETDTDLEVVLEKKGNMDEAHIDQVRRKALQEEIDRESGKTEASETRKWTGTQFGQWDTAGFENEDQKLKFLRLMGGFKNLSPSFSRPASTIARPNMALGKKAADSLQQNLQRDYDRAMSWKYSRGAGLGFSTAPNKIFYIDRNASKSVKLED
Sequence of UniProt Q7Z3D4 (Q7Z3D4 whole entry, looked up): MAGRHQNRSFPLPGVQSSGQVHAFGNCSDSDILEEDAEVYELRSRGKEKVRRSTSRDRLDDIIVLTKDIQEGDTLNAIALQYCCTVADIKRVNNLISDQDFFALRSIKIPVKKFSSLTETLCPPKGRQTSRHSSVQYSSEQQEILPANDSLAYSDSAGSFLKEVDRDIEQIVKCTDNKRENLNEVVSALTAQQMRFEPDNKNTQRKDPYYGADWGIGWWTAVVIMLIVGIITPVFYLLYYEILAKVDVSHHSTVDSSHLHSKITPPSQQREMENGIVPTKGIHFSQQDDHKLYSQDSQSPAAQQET
Sequence of UniProt Q9UBB5 (Q9UBB5 whole entry, looked up): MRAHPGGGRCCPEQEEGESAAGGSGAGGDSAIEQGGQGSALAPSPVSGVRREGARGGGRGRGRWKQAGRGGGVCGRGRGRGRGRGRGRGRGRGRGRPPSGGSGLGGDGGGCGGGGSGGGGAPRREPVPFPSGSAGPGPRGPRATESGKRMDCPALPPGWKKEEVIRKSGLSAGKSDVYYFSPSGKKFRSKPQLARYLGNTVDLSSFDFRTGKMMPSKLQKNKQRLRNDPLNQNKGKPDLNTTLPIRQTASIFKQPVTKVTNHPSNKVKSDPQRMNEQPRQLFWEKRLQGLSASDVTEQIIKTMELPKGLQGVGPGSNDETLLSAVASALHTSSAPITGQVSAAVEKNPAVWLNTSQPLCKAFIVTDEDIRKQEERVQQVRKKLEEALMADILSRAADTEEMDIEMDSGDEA
Sequence of UniProt O95297 (O95297 whole entry, looked up): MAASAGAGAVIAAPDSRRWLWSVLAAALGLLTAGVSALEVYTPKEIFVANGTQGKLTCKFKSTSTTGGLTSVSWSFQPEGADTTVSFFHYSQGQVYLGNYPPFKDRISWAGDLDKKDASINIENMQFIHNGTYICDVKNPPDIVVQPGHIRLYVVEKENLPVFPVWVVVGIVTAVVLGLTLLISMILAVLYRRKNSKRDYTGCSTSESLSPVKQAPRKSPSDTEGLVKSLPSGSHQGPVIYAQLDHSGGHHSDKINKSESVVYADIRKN

Take KMT2A isoform 3 (UniProt Q03164): the log2 fold change is 0.043 in experiment [1]; 0.09 in experiment [2]; -0.009 in experiment [3]; -0.025 in experiment [4]; 0.016 in experiment [5].
The matching figures for KIF4B (UniProt Q2VIQ3): 0.035, 0.009, -0.02, 0.029 and 0.013.
For the target MCMBP isoform 2 (UniProt Q9BTE3), the log2 fold change in experiment [1] was 0.045; in experiment [2], 0.02; in experiment [3], 0.007; in experiment [4], 0.018.
As for MINK1 (UniProt Q8N4C8), the log2 fold change was 0.069 in experiment [1]; 0.092 in experiment [2]; -0.149 in experiment [3]; -0.066 in experiment [4]; 0.086 in experiment [5].
On to MAPK8 isoform 3 (UniProt P45983), for which the log2 fold change was -0.01 in experiment [1]; 0.03 in experiment [2]; 0.004 in experiment [3]; 0.071 in experiment [4]; -0.026 in experiment [5].
Taken in the same sequence, the figures for LYSMD3 (UniProt Q7Z3D4) were 0.031, 0.063, 0.062, -0.096 and -0.084.
Taken in the same sequence, the figures for MBD2 (UniProt Q9UBB5) were 0.042, 0.008, -0.028, 0.065 and 0.027.
In the case of METTL7A (UniProt Q9H8H3), the log2 fold change in experiment [1] is 0.069; in experiment [2], -0.059; in experiment [3] it was -0.078; in experiment [4] it was -0.008; in experiment [5], -0.074.
The matching figures for MBLAC2 (UniProt Q68D91): -0.011, -0.005, 0.001, 0.013 and -0.033.
Taken in the same sequence, the figures for MAP4K4 isoform 3 (UniProt O95819) were 0.022, 0.029, 0.015, -0.021 and 0.083.
Taken in the same sequence, the figures for MPZL1 (UniProt O95297) were 0.056, 0.006, -0.068, -0.042 and 0.125.
MAPKAPK3 (UniProt Q16644): the log2 fold change in experiment [1] was 0.03; in experiment [2] it was -0.031; in experiment [3], -0.005; in experiment [4], 0.009; in experiment [5] it was 0.019.
The matching figures for MAP11 (UniProt Q8WVR3): -0.103, 0, -0.006, 0.063 and -0.03.
Taken in the same sequence, the figures for KSR1 (UniProt Q8IVT5) were -0.081, -0.024, 0.035, 0.035 and 0.242 (active).
Taken in the same sequence, the figures for MLH1 (UniProt P40692) were -0.038, -0.006, 0.006, -0.012 and 0.019.
With KRIT1 (UniProt O00522), the log2 fold change in experiment [1] was -0.026; in experiment [2] it was -0.041; in experiment [3] it was 0.099; in experiment [4] it was -0.082.
As to KRI1 (UniProt Q8N9T8), the log2 fold change in experiment [1] was 0.053; in experiment [2], 0.043; in experiment [3] it was 0.027; in experiment [4] it was -0.048; in experiment [5] it was -0.039.
The matching figures for MCCC1 (UniProt Q96RQ3): -0.063, 0.015, 0.046, 0.002 and 0.059.
Taken in the same sequence, the figures for MAPK1 (UniProt P28482) were 0.045, -0.006, -0.016, 0.039 and 0.012.
On to KNOP1 (UniProt Q1ED39), for which the log2 fold change in experiment [1] was 0.078; in experiment [2], 0.029; in experiment [3], 0.177; in experiment [4], -0.162; in experiment [5] it was 0.032.
LSG1 (UniProt Q9H089): the log2 fold change in experiment [1] is 0.068; in experiment [2], 0.038; in experiment [3] it was 0.084; in experiment [4], -0.028; in experiment [5] it was -0.044.
Taken in the same sequence, the figures for MON2 isoform 5 (UniProt Q7Z3U7) were -0.014, 0.006, 0.005, 0.009 and -0.013.
Turning to KLHL12 isoform 2 (UniProt Q53G59), the log2 fold change in experiment [1] was 0.152; in experiment [2] it was -0.049; in experiment [3] it was -0.013; in experiment [4], 0.161.
KIFC3 isoform 6 (UniProt Q9BVG8): the log2 fold change in experiment [1] was 0.023; in experiment [2], 0.016; in experiment [3], -0.178; in experiment [4], -0.21; in experiment [5], -1.16 (active).
